CHOP inh = CHOP inhibition in unfolded protein response | inhibition, % at 10 µM | 220,000 tested, 3.8% active | CHO-K1 CHOP-promoter luciferase, tunicamycin-induced, 15-18 h | AID 2732;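 active = compounds that reduced the stress-induced luciferase reporter signal by more than about 70% of percent inhibition, limit read from the data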;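 also: 0% = tunicamycin plus vehicle and 100% = wells without tunicamycin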
S1P4 antag = blocks the human S1P4 receptor | inhibition, % at 4.98 µM | O95977 | S1P4-expressing cells, antagonist mode, reporter read-out | 220,000 tested, 0.26% active; in the data active = inhibition above about 29%;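 also: 0% = wells stimulated with agonist and 100% = vehicle wells without agonist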
Target sequence (O95977 whole entry, looked up): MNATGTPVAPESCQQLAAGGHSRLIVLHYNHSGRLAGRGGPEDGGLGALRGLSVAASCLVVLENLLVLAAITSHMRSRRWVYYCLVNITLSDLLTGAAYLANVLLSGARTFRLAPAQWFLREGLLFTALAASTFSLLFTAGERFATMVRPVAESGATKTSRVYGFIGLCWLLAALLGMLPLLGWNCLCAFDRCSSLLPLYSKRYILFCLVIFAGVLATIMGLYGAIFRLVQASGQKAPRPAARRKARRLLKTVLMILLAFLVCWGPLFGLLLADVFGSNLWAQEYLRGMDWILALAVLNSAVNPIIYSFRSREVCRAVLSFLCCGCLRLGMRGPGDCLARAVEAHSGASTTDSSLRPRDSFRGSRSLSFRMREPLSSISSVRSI
S1P4 agonist = human S1P4 receptor agonism. S1P4-expressing cell line, agonist reporter assay. activation, % at 4.98 µM. 220,000 tested, 0.35% active. AID 1509; in the data active = activation above about 11%;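 also: 0% = DMSO vehicle and 100% = reference agonist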
Hsp70 activator = switches on Hsp70 transcription. activation, % at 10 µM. 200,000 tested, 0.04% active. AID 1203. HeLa Hsp70 promoter luciferase reporter, luminescence; scaled: vehicle 0, proteasome-inhibitor control 100%;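 active = activation above the mean across all tested compounds plus 3 SD, cutoff set per campaign, cut at about 5.5% in these data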;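 also: 100% = MG132 at 30 µM as the positive control and 0% = DMSO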
The depositor's hits bear a star; . = no result given. Sampled rows, rich in hits. Any-hit rate of the full collection: about 4.2%.

SMILES	CHOP inh	S1P4 antag	S1P4 agonist	Hsp70 activator
CCOP(=O)(OCC)C(Nc1cccc(C(F)(F)F)c1)c1ccc(C)cc1 (stereo unspecified)	12	1	1	0
COc1ccc(OC)c(NC(=S)N2CCN(Cc3ccccc3)CC2)c1	1	-17	1	0
Cc1cc2c(cc1C)CSC(c1ccccc1OC(=O)C(C)C)SC2	72*	8	0	0
O=C(C1CCCN(S(=O)(=O)c2cnc[nH]2)C1)N1CC(=O)N(CCc2ccccc2)C(=O)C1 (stereo unspecified)	48	-18	5	0
CCCCCC(=O)N/N=C(\C)c1ccc(N2CCCCC2)cc1	76*	-9	0	0
COc1cc(OC)c(C2C(C#N)=C(N)Oc3cc(C)n(CCCN4CCOCC4)c(=O)c32)cc1OC (stereo unspecified)	3	2	2	0
Cc1ccc(SCC(=O)NCc2ccco2)cc1	9	-21	-2	0
Cc1ccccc1-c1nc(CS(=O)CC(=O)NCCCN(C)c2ccccc2)c(C)o1 (stereo unspecified)	38	-17	0	0
CCn1c(/N=C/c2c[nH]c3ccccc23)nc2ccccc21	59	4	2	-1
CCOC(=O)c1c(CN2CCN(c3ccccc3)CC2)oc2ccc(O)cc12	81*	-7	0	0
Cc1cc(NC(=O)c2cc3ccccc3oc2=O)no1	24	15	0	1
Cc1ccc(NC(=O)N2CCN(C/C=C/c3ccccc3)CC2)cc1	4	-5	-1	0
CCCc1cc(C(=O)OC)c(NC(=O)CCCC(=O)O)s1	9	-6	0	0
CCCCOC(=O)Nc1ccc(S(=O)(=O)Nc2nc(C)cc(C)n2)cc1	25	-8	-3	0
O=C(NC1CC1)c1ccc(-c2nc3ccccc3s2)s1	40	-10	-1	0
O=C1N/C(=C/c2ccc(Br)s2)C(=O)N1c1ccccc1	96*	-5	3	0
Cc1ccc(C(=O)NCC(=O)OCC(=O)Nc2ncc(C(F)(F)F)cc2Cl)cc1	-1	-6	-1	0
CCc1cc(C(=O)OC)c(NC(=O)CC2Nc3cc(C)c(C)cc3NC2=O)s1 (stereo unspecified)	103*	3	0	0
Cc1cccc2c1c1ccc3c(c1n2C)C(=O)C=CC3=O	78*	7	1	.
Cc1ccc(-c2nnc(SCc3ccccc3F)o2)cc1	75*	10	-1	0
Cc1ccc(C2=NN(C(=O)CCC(=O)O)C(c3cn(-c4ccccc4)nc3-c3ccc(C)cc3)C2)cc1 (stereo unspecified)	95*	-15	0	0
CC(/C=C/c1ccco1)=N/NC(=O)CNc1ccccc1C	19	6	0	0
CC1CCCC(NC(=S)NC(=O)c2ccccc2Br)C1C (stereo unspecified)	89*	-2	-2	0
COc1ccc(C2CCCN2C(=S)Nc2cccc(C)c2)cc1OC (stereo unspecified)	34	-10	-1	0
CC1CC2(CC(C)(C(=O)CSc3n[nH]c(-c4ccccc4Cl)n3)OC2=O)C(=O)O1 (stereo unspecified)	0	-6	-2	0
SMILES	CHOP inh	S1P4 antag	S1P4 agonist	Hsp70 activator
Cc1ccc(NC(=O)c2cc(N3C(=O)C=CC3=O)ccc2Cl)cc1C	104*	3	0	0
Nc1ncn([C@@H]2O[C@H](CO)[C@@H](O)[C@H]2O)c(=O)n1	-14	.	.	.
CCc1cc(C(=O)Cc2cnn(-c3ccccc3)c2)c(O)cc1O	77*	-1	1	0
Cc1ccnc2c1NC(=O)c1cccnc1N2C1CC1	19	-2	-1	0
Cc1cc(NC(c2ccc(Cl)cc2)c2ccc3cccnc3c2O)no1 (stereo unspecified)	80*	-3	-1	0
CCOc1ncccc1C(=O)N1CCN(S(=O)(=O)c2ccc3ccccc3c2)CC1	29	3	2	.
COc1ccc(N=Cc2c(O)n(-c3ccc(OC)cc3)c(=O)c3ccccc23)cc1	72*	-14	-1	0
CC(CCc1ccccc1)NC(=O)c1ccc(C(=O)NC(C)CCc2ccccc2)cc1 (stereo unspecified)	82*	-7	2	-1
COc1ccc(Cc2c(O)nc(SCC(=O)N3CCOCC3)[nH]c2=O)cc1	1	-13	1	.
CCN1C/C(=C/c2cccc([N+](=O)[O-])c2)C(=O)/C(=C/c2cccc([N+](=O)[O-])c2)C1	111*	-15	1	0
O=C(CSc1nc(-c2ccccc2)nc2c1Cc1ccccc1O2)Nc1ccc(C(=O)O)cc1	77*	-2	1	0
COc1ccc2ccccc2c1CN1CCN(Cc2ccccc2)CC1	17	4	-1	0
COC(=O)c1c(NC(=O)CC2Sc3ccc(C(F)(F)F)cc3NC2=O)sc(C)c1C (stereo unspecified)	23	-3	2	0
Cc1cc(C(=O)COC(=O)c2ccc[nH]c2=O)c(C)n1-c1ccc(F)cc1	75*	-22	1	0
O=c1[nH]c(=O)c2nc3c4ccccc4c4ccccc4c3nc2[nH]1	78*	-6	-1	0
N#CC(C(=O)Nc1ccccc1)=C1CCCCC1	-16	-3	0	0
CCc1ccc(NC(=O)Cn2c(=O)n(CCCC(=O)NCc3ccco3)c(=O)c3ccccc32)cc1	76*	1	0	0
CCOC(=O)C1CCCN(S(=O)(=O)c2ccc(F)c(C(=O)Nc3ccc(F)c(F)c3)c2)C1 (stereo unspecified)	76*	-2	-1	0
CCOc1ccc2nc(Cl)c(C3CC(c4ccco4)=NN3S(=O)(=O)c3ccccc3)cc2c1 (stereo unspecified)	-11	-14	1	0
CCOc1ccc(NC(=O)CNc2ccc(C)cc2Cl)cc1	91*	4	3	0
O=C1Nc2ccc(Br)cc2/C1=C/C1CC=CCC1 (stereo unspecified)	95*	15	1	0
Cn1c(=O)cc(OCC(=O)NC2CCCCC2)c2ccccc21	-21	-2	0	0
COc1ccc(-c2ccc(-c3noc(-c4ccccc4F)n3)c(OC)n2)cc1	74*	-38	2	0
c1ccc(Cn2nnc3c(N4CCOCC4)ncnc32)cc1	-2	-12	1	0
COC(=O)c1ccc(C(=O)OC)c(=O)[nH]1	0	-18	0	.
SMILES	CHOP inh	S1P4 antag	S1P4 agonist	Hsp70 activator
COc1ccc(C2CC(c3ccccc3)=NN2c2ccc(Cl)c(C(=O)O)c2)cc1 (stereo unspecified)	7	4	2	0
Cc1ccc(Sc2nc3c(c(=O)[nH]c(=O)n3C)n2CCc2ccccc2)cc1	95*	-14	2	0
O=C1/C(=C/c2cccnc2)Oc2cc(OS(=O)(=O)c3ccc(Cl)cc3)ccc21	78*	-5	-2	0
COc1ccc(OC)c(NC(=O)C2CCN(c3ncccn3)CC2)c1	3	-11	0	0
CC(=O)Nc1ccc(S(=O)(=O)Nc2ccc(N3CCOCC3)cc2)cc1	7	-5	0	0
CC(=O)N1CCN(c2ccc(NC(=O)c3ccc(C(C)(C)C)cc3)cc2)CC1	-1	-24	4	0

Bioassay records as filed in PubChem.
